IDE exosite FP – insulin-degrading enzyme (human) exo-site inhibition. P14735. purified IDE, FL-6b probe fluorescence polarization; active compounds read low. z-score at 20 µM. 17,000 tested, 6.3% active. AID 1259349;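 active means z-score of -3 or lower, meaning strong loss of probe binding signal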;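 further: His-tagged human IDE residues 42-1019 made in E. coli with 30 nM FL-6b probe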
An asterisk follows results filed as active; ! = a repeat was not active. This excerpt belongs to a sample that is enriched for hits.

SMILES	IDE exosite FP
C(=C\c1ccc(C2[C@@H]3CN(Cc4ccccn4)C[C@H]2N3)cc1)/c1ccccc1 (stereo partly drawn)	-5.2*
C(=C\c1ccc(C2[C@@H]3CN(Cc4nccs4)C[C@H]2N3)cc1)/c1ccccc1 (stereo partly drawn)	-2.4
O=C(c1cccnc1)N1CCCCN2[C@H](C1)[C@@H](c1ccc(C#Cc3ccccn3)cc1)[C@@H]2CO	-3.8*
O=C(c1ccncc1)N1CCCCN2[C@H](CO)[C@@H](c3ccc(-c4ccccc4)cc3)[C@@H]2C1	0.82
CC(=O)N1CC(=O)N2[C@H](C1)[C@H](c1ccc(C#CC(C)C)cc1)[C@@H]2CO	0.56
COc1ccc(C#Cc2ccc([C@H]3[C@@H](CO)N4C(=O)CN(C(C)=O)C[C@@H]34)cc2)cc1	3.9
COCC(=O)N1CCCCN2[C@H](CO)[C@H](c3ccc(-c4ccc(OC)cc4)cc3)[C@@H]2C1	-0.47
Cc1ccccc1S(=O)(=O)N1CC(=O)N2[C@@H](CO)[C@H](c3ccc(C#CC4CC4)cc3)[C@@H]2C1	2.2
CO[C@H]1CN(C)C(=O)c2cccc(C#N)c2OCC[C@@H]2CC[C@@H](OC)[C@H](CN(C)C(=O)[C@@H]1C)O2	1.2
Cc1ccccc1-c1ccc([C@H]2[C@H](CO)N3C(=O)CN(S(C)(=O)=O)C[C@@H]23)cc1	-1.4
COc1ccc(-c2ccc([C@@H]3[C@H](CO)N4C(=O)CN(C(=O)c5cccnc5)C[C@@H]34)cc2)cc1	-1.5
CC(=O)NC[C@H]1[C@@H](c2ccc(-c3ccccc3F)cc2)[C@@H](CO)N1C(C)=O	-1.6
CN1CCN(C(=O)C[C@H]2CC[C@@H]3[C@@H](COc4ccc(NC(=O)c5cccs5)cc4C(=O)N3C)O2)CC1	-0.24
O=C(Nc1ccc2c(c1)OCO2)N1[C@@H]2CNC[C@H]1C2c1ccc(-c2ccncc2)cc1 (stereo partly drawn)	-3.2*!
COc1ccccc1NC(=O)N1CC(=O)N2[C@@H](CO)[C@@H](c3ccc(C#CC4CC4)cc3)[C@@H]2C1	2.8
N#Cc1cccc(-c2ccc(C3[C@@H]4CN(C(=O)C5CCOCC5)C[C@H]3N4)cc2)c1 (stereo partly drawn)	1
CCCNC(=O)N1CC(=O)N2[C@H](CO)[C@H](c3ccc(C#Cc4cccc(OC)c4)cc3)[C@@H]2C1	-2
O=C(c1ccc2c(c1)OCO2)N1CC(=O)N2[C@H](CO)[C@H](c3ccc(C#Cc4ccccc4)cc3)[C@H]2C1	0.044
CC(C)[C@H]1C(=O)NCCC=CC[C@H](C)Oc2ccccc2C(=O)N1C (mixture of isomers)	0.33
COCC(=O)N1CCCCN2[C@H](CO)[C@@H](c3ccc(C#Cc4ccc(OC)cc4)cc3)[C@@H]2C1	-1.4
CC=Cc1ccc2n(c1=O)C[C@@H]1[C@@H](CO)[C@H](C(=O)N[C@H](C)c3ccccc3)[C@H]2N1Cc1cncnc1 (mixture of isomers)	-0.67
N#C[C@@H]1[C@@H](c2ccc(C#Cc3ccc(F)cc3)cc2)[C@H](CO)N1C(=O)C1CCCC1	5.4
O=C1CNC[C@@H]2[C@H](c3ccc(C#Cc4cccnc4)cc3)[C@@H](CO)N12	-0.78
CCCNC(=O)N1CC(=O)N2[C@H](C1)[C@@H](c1ccc(-c3ccccc3)cc1)[C@@H]2CO	-5.6*
COc1cc(CN2[C@@H]3CNC[C@H]2C3c2ccc(-c3cccc(C)c3)cc2)cc(OC)c1 (stereo partly drawn)	-7.2*
SMILES	IDE exosite FP
COCC(=O)N1CCCCN2[C@H](C1)[C@H](c1ccc(-c3cccc(C)c3)cc1)[C@@H]2CO	-3*
CCC(=O)N1[C@H](CO)[C@@H](c2ccccc2)C12CN(C(=O)c1ccncc1)C2	1.2
CC(C)NC(=O)N1CC(=O)N2[C@H](CO)[C@H](c3ccc(C#CCN(C)C)cc3)[C@@H]2C1	2.6
COc1ccccc1-c1ccc([C@H]2[C@@H](CO)N3CCCCN(Cc4ccncc4)C[C@H]23)cc1	-8.9*
COc1cccc(C#Cc2ccc([C@@H]3[C@H](CO)N4C(=O)CN(C(=O)Cc5cccnc5)C[C@@H]34)cc2)c1	-4.1*
COCC(=O)NC[C@H]1[C@H](c2ccc(C3=CCCC3)cc2)[C@@H](CO)N1C(C)=O	0.52
COCC(=O)N1[C@H](CO)[C@H](c2ccc(C#Cc3ccccc3F)cc2)[C@@H]1C#N	-2.3
COc1cccc(C(=O)Nc2ccc3c(c2)C(=O)N(C)[C@H]2CC[C@@H](CC(=O)N[C@H](C)c4ccccc4)O[C@@H]2CO3)c1	-3.6*
CCCC#Cc1ccc([C@H]2[C@H](CO)N3CCCCN(Cc4ccncc4)C[C@@H]23)cc1	-0.41
N#C[C@@H]1[C@H](c2ccc(C#Cc3ccc(F)cc3)cc2)[C@@H](CO)N1C(=O)C1CC1	4.9
O=S(=O)(c1ccccc1F)N1CCCCN2[C@@H](CO)[C@H](c3ccc(-c4cccnc4)cc3)[C@@H]2C1	2.2
N#C[C@H]1[C@@H](c2ccccc2C2=CCCC2)[C@H](CO)N1S(=O)(=O)c1cccc(F)c1	1.6
Cc1ccc(-c2ccc([C@H]3[C@H]4CN(C(=O)CN5CCOCC5)CC(=O)N4[C@H]3CO)cc2)cc1	0.4
CN1C(=O)c2cc(NC(=O)Cc3cccs3)ccc2OC[C@@H]2O[C@@H](CC(=O)NCCCN3CCOCC3)CC[C@H]21	-1
C[C@@H](O)C#Cc1ccc([C@H]2[C@@H](CO)N3CCCCN(S(=O)(=O)c4ccccc4)C[C@H]23)cc1	-0.13
N#C[C@@H]1[C@@H](c2ccccc2-c2ccccc2F)[C@@H](CO)N1C(=O)c1ccccn1	2
N#C[C@@H]1[C@@H](c2ccccc2-c2ccccc2)[C@H](CO)N1C(=O)Cc1ccncc1	-1.8
O=C(Cc1ccccn1)N1CC2(C1)[C@@H](c1ccccc1)[C@@H](CO)N2C(=O)c1ccncc1	-3.3*
O=C(Nc1ccccc1F)N1CCCCN2[C@H](CO)[C@@H](c3ccc(C#Cc4ccccc4)cc3)[C@@H]2C1	-0.69
O=C(c1ccc(F)cc1)N1CC(=O)N2[C@H](CO)[C@H](c3ccc(/C=C/c4ccccc4)cc3)[C@@H]2C1	1.2
O=C(Nc1ccc(C(F)(F)F)cc1)N1[C@@H]2CNC[C@H]1C2c1ccc(/C=C/c2ccccc2)cc1 (stereo partly drawn)	5.9
COc1cccc(-c2ccc([C@@H]3[C@@H](CO)N4C(=O)CN(C(=O)C5CCOCC5)C[C@H]34)cc2)c1	-2.4
CCS(=O)(=O)N1CCCCN2[C@@H](CO)[C@@H](c3ccc(C#CC(C)(C)O)cc3)[C@@H]2C1	-0.084
COc1cccc(NC(=O)N[C@@H]2CC[C@@H](CC(=O)N3CCN(C)CC3)O[C@@H]2CO)c1	3.8
O=C(CC1CC1)N1CC(=O)N2[C@H](C1)[C@@H](c1ccc(C#Cc3cccc(F)c3)cc1)[C@@H]2CO	-1.5
CCCNC(=O)N1CCC2(CC1)CN(C(=O)CC1CC1)[C@@H](CO)c1c2c2ccc(OC)cc2n1C	-1.1
CO[C@H](CN(C)S(=O)(=O)c1cn(C)cn1)[C@H](C)CN(C(=O)Nc1ccc(C(F)(F)F)cc1)[C@H](C)CO	-0.42
Cc1cccc(-c2ccc([C@@H]3[C@@H](CO)N4C(=O)CN(C(=O)Cc5ccccn5)C[C@@H]34)cc2)c1	-12*
OC[C@H]1[C@H](c2ccc(Br)cc2)[C@@H]2CN(Cc3cncnc3)CCCCN12	2.8
Cc1ccc(S(=O)(=O)N2C[C@H](O)COC[C@@H]3O[C@@H](CC(=O)NCc4ccc5c(c4)OCO5)CC[C@H]32)cc1	0.52

High-throughput results as filed in PubChem BioAssay.
